High-throughput results from PubChem.
SENP8 block-1: inhibitors of human SENP8 protease; Q96LD8; purified SENP8, Z-RLRGG-aminoluciferin cleavage, luminescence; inhibition, % at 10 µM; 330,000 tested, 1.2% active; AID 2540; in the data active means inhibition above about 50%
Target sequence (Q96LD8 whole entry, looked up): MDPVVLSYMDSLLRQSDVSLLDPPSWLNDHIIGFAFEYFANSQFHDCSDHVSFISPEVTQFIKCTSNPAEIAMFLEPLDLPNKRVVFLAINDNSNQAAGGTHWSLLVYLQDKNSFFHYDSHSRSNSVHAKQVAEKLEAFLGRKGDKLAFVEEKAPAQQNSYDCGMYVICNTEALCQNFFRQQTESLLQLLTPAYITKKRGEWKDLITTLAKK
SENP8 block-2: inhibitors of human SENP8 protease; recombinant SENP8, Nedd8 substrate fluorescence; inhibition, % at 20 µM; 360,000 tested, 0.64% active; AID 602440; Q96LD8; in the data active means inhibition mostly above about 40%, no sharp cut-off; inactive means mostly below about 27%
HSP90 inh: inhibitors of HSP90 luciferase refolding in rabbit reticulocyte lysate. luciferase refolding luminescence, 3 h. inhibition, % at 5.6 µM. AID 1789. 290,000 tested, 0.91% active;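 active means inhibition above the screen-wide mean plus 3 SD, computed separately per campaign, cut at about 16% in these data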;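 further: 0% = DMSO wells and 100% = 60 µM geldanamycin wells; inhibitors lower the luminescence because luciferase stays unfolded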
SENP6 inh: blocks the human protease SENP6; Q9GZR1; 330,000 tested, 1.8% active; inhibition, % at 10 µM; AID 2599; Recombinant SENP6 catalytic domain, aminoluciferin luminescence;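 active means inhibition above about 50% at the single tested dose, limit read from the data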;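 further: plate controls were DMSO wells with enzyme for no effect and DMSO wells lacking enzyme for full effect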
Target sequence (Q9GZR1 628-1112 limits assumed): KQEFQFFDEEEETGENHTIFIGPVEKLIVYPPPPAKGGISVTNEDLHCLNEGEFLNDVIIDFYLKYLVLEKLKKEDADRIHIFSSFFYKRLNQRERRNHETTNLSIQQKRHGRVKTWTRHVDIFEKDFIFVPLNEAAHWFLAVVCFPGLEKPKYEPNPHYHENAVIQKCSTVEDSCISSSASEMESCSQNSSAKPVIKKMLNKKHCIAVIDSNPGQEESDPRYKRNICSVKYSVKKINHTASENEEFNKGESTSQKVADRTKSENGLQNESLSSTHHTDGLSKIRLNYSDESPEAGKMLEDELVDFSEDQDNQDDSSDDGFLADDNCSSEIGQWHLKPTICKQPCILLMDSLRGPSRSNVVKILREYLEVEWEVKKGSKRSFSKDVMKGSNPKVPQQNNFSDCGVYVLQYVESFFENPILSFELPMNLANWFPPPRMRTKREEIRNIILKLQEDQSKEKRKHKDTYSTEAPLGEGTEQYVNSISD
SENP7 block: blocks the human protease SENP7; inhibition, % at 5 µM; 330,000 tested, 1.5% active; Q9BQF6; recombinant SENP7, Z-RLRGG-aminoluciferin luminescence, 40 min;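 active means inhibition above about 50% at the single test dose, limit read from the data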;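 further: plate controls were DMSO with enzyme for no effect and no enzyme buffer wells for full effect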
Platelet DG rel: modulates dense granule release in human platelets; human platelet-rich plasma, SFLLRN dense granule ATP release, luminescence; inhibition, %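 (compounds screened at 7.5 µM in platelet-rich plasma)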; 300,000 tested, 0.22% active; AID 1663;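 active means mean replicate score, as percent of positive control, at or above 50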
Numbers without * were called inactive; i = inactive; nt = not tested or not shown. Only some compounds are listed: those with a hit (about 2.8% of all), similar ones and a draw of the others.

SMILES | SENP8 block-1 | SENP8 block-2 | HSP90 inh | SENP6 inh | SENP7 block | Platelet DG rel
CC1(C(=O)NCC2CC2)CCN1C(=O)C1(c2ccccc2)CC1 (stereo unspecified) | nt | 23.0 | nt | nt | nt | nt
COc1ccc(NC(=O)C2CCCN(c3nn4c(=O)cc(C)nc4s3)C2)c(OC)c1 (stereo unspecified) | -4.3 | -1.4 | 11.6 | -4.2 | 7.9 | 9.2
C=CCOc1c(CNc2cccc(C(=O)O)c2)cccc1OCC | -3.0 | -266.2 | -3.5 | -1.4 | 0.7 | 12.9
COc1ccccc1C(=O)Nc1cccc(NC(C)=O)c1 | 2.9 | 10.7 | 1.5 | -11.7 | -4.0 | 2.0
N#C/C(=N\Nc1ccc(S(=O)(=O)N2CCCCC2)cc1)C(N)=S | -2.2 | 44.9* | 1.6 | 0.7 | 0.8 | -16.2
CCN(CC)c1ccc(S(=O)(=O)N2CCOCC2)cc1NC(=O)Nc1ccccc1 | 10.0 | -0.4 | nt | 2.2 | -5.4 | nt
Cc1nn(-c2nc3ccccc3[nH]2)c(=O)c2ccccc12 | nt | -384.2 | 98.8* | nt | nt | 81.0*
CC1CC(C)CN(C(=O)COC(=O)c2ccc3ccccc3n2)C1 (stereo unspecified) | -9.4 | 4.5 | nt | -8.3 | -6.7 | nt
O=C1C=C(Nc2cccc3cccnc23)c2ccccc2C1=O | 9.5 | 43.0* | 1.6 | 33.0 | 8.6 | 2.8
CN(CC(=O)Nc1cccc(F)c1)CC(=O)N(C)CC(=O)Nc1ccccc1Br | 2.6 | 3.1 | nt | 4.1 | -6.7 | nt
CCS(=O)(=O)N1Cc2ccccc2CC1C(=O)Nc1nc2ccccc2s1 (stereo unspecified) | 0.2 | -14.3 | 26.3* | 6.8 | 4.6 | -12.1
Cc1cc(S(=O)(=O)N2CCCC(C(=O)Nc3ccc(C(=O)O)cc3)C2)ccc1Cl (stereo unspecified) | 0.0 | -3.0 | 0.7 | 4.0 | -3.3 | 1.2
COc1c(OC(C)=O)ccc(/C=C/c2ccc3cccc(OC)c3n2)c1[N+](=O)[O-] | 17.4 | 12.5 | -0.6 | 28.8 | -1.1 | 28.4
CCOC(=O)c1c(C)[nH]c(C)c1S(=O)(=O)NCCN1CCN(c2ccccc2F)CC1 | -0.3 | 7.0 | 2.7 | -8.8 | -6.2 | 7.8
COc1ccc(N=Nc2cnc(C)nc2-c2ccccc2)cc1 | -5.3 | 45.4* | 0.3 | -3.8 | -0.4 | 3.2
CCOc1ccc(/C=C2\SC(=S)N(NS(=O)(=O)c3ccc(C)cc3)C2=O)cc1OC | -3.8 | 42.7* | -2.8 | -9.6 | -7.9 | -21.1
C=CCN1C(=O)c2ccc(C(=O)N(C)CC(=O)Nc3ccccc3Br)cc2C1=O | 6.5 | 8.0 | -1.4 | -4.9 | -1.7 | 0.9
NC1=C(Cl)C(=O)c2ccc(S(N)(=O)=O)cc2C1=O | nt | 96.1* | nt | nt | nt | nt
O=C1C(=O)c2cccnc2-c2ncccc21 | nt | 110.3* | nt | nt | nt | nt
C(=NN1CCCCCC1)c1ccccc1 | nt | 11.2 | nt | nt | nt | nt
O=C(NCc1n[nH]c(=S)n1-c1ccc(Cl)c(Cl)c1)c1ccc(S(=O)(=O)N2CCOCC2)cc1 | 4.4 | 5.5 | -4.9 | 2.9 | -3.0 | 0.8
CC(Sc1nnc(-c2ccccc2F)n1C)C(=O)NC1CCCCC1 (stereo unspecified) | 14.6 | 1.7 | nt | -7.3 | 0.1 | nt
Fc1ccc(N/N=C/c2ccncc2)c(F)c1 | 44.3 | 1.4 | -2.7 | 58.5* | 30.5 | 14.0
COc1ccc(Nc2cc3n(c(=O)n2)CCc2cc(OC)c(OC)cc2-3)c(C)c1 | -9.9 | -18.9 | 0.7 | -2.2 | -2.3 | 79.8*
CC1=C(C)C(=O)C(N2CCOCC2)=CC1=O | nt | 47.3* | 1.3 | nt | nt | -6.1
SMILES | SENP8 block-1 | SENP8 block-2 | HSP90 inh | SENP6 inh | SENP7 block | Platelet DG rel
Cc1ccc(-n2c(C)cc(/C=N/Nc3ccc([N+](=O)[O-])cn3)c2C)cc1 | -0.1 | 28.7 | 2.7 | -20.3 | 8.9 | 2.9
Oc1ccccc1N=Cc1ccc[nH]1 | 7.6 | 40.6* | 4.5 | 13.6 | 11.9 | -7.9
O=C(N=Nc1c(O)[nH]c2ccc([N+](=O)[O-])cc12)c1ccccc1Cl | -1.9 | 28.3 | 1.1 | -16.4 | 8.6 | -8.1
C=CCn1c(O)c(N=Nc2ccccc2[N+](=O)[O-])c2ccccc21 | nt | 46.5* | nt | nt | nt | nt
COc1ccc(CCNC(=O)c2ccc(-c3ccc([N+](=O)[O-])cc3)o2)cc1OC | nt | 13.6 | -0.1 | nt | nt | -0.2
N#CC(C#N)=NNc1ccc(S(=O)(=O)N2CCCC2)cc1 | -8.9 | 47.3* | -2.1 | 1.8 | -3.4 | 1.0
COc1ccc(/C=N/N(C)c2cc(=O)n(C)c(=O)[nH]2)cc1OC | -12.3 | 15.7 | 0.5 | -5.0 | -0.7 | 74.4*
Cc1ccc(Cl)c(OCC(=O)Nc2ccccc2C(=O)NC2CC2)c1 | -2.4 | -9.1 | -1.9 | -2.3 | -5.0 | 52.9*
COc1cccc2c1C(=O)C=C(C)C2=O | -1.7 | -281.4 | 15.3 | -4.6 | 2.1 | 8.0
COc1cc2c(cc1OC)-c1cc(Nc3ccccc3Br)nc(=O)n1CC2 | 3.5 | -227.4 | -0.8 | 5.9 | 5.6 | 93.6*
COc1cc(C2C3=C(COC3=O)Oc3cc4c(cc32)OCO4)cc(OC)c1OC (stereo unspecified) | nt | 43.5* | nt | nt | nt | nt
O=C1OC(/C(=C\Nc2cc(Cl)ccc2O)[N+](=O)[O-])c2ccccc21 (stereo unspecified) | -3.8 | 28.0 | 38.2* | 5.2 | -7.8 | 1.0
Cc1cc(C(=O)COC(=O)c2cccc(NS(C)(=O)=O)c2)c(C)n1CC1CCCO1 (stereo unspecified) | -4.3 | -18.7 | nt | -23.8 | 1.1 | nt
COc1ccc(N(CC(=O)N2CCOCC2)S(C)(=O)=O)cc1 | -9.6 | 16.2 | 1.3 | -26.0 | 12.2 | 12.1
CC1CCC2(CC1)NC(=O)N(CC(=O)NCc1ccc(F)cc1)C2=O (stereo unspecified) | -14.9 | 11.7 | nt | -6.9 | -5.3 | nt
Cc1ccc(S(=O)(=O)N2CCC[C@H]2C(=O)OCC(=O)Nc2ccc3c(c2)OCO3)cc1 | -2.1 | 5.4 | nt | -8.5 | 2.3 | nt
Cc1c(C(=O)O/N=C(\N)c2ccccn2)cccc1[N+](=O)[O-] | 77.7* | 6.4 | 8.0 | 78.6* | 85.1* | 32.2
C#CCOCCOCCOCCNc1nc(N2CCN(C(=O)[C@H](CCC(=O)O)n3cc(C(N)CC(C)C)nn3)CC2)nc(N2CCN(C(=O)[C@H](CCC(=O)O)n3cc(C(N)CC(C)C)nn3)CC2)n1 (stereo partly specified) | -11.8 | 11.3 | 16.6* | -17.2 | 11.2 | 1.4
CCCC(=O)N1c2ccccc2C(=C2SC(C(=O)OC)=C(C(=O)OC)S2)C(=S)C1(C)C | 5.8 | 67.0* | 1.1 | 3.7 | 5.4 | 0.0
N#C/C(=N\Nc1ccc(S(=O)(=O)N2CCc3ccccc32)cc1)C(N)=S | -6.6 | 41.2* | 3.2 | -19.9 | -5.7 | -1.4
N/C(=N\OC(=O)c1cccc(Br)c1)c1ccc(Br)cc1 | -19.0 | 32.4 | -2.0 | -23.3 | 8.0 | 16.4
CN(C(=O)Cn1nnc(-c2cccc(C(F)(F)F)c2)n1)C1CCCCC1 | -0.4 | 20.9 | 2.2 | -6.6 | -2.1 | 69.6*
CCOC(=O)N1CCN(C(C(=O)NC2CCCC2)c2cccc(OC)c2OC)CC1 (stereo unspecified) | nt | 13.0 | nt | nt | nt | nt
O=C(Nc1ccc(O)c(C(=O)O)c1)Oc1ccccc1 | 59.9* | -297.0 | 3.9 | 76.2* | 56.2* | -0.2
COc1ccc(NC(=O)c2cc(S(=O)(=O)N3CCOCC3)cn2C)c(OC)c1 | 6.1 | 2.8 | -3.5 | 7.8 | -5.4 | 59.2*
